From PubChem BioAssay
Sampled rows, rich in hits. Any-hit rate of the full collection: about 0.92%.
MEP2-GFP yeast – yeast TOR pathway MEP2-GFP modulation | S. cerevisiae MEP2-GFP strain, flow cytometry GFP, 3 h; 100% = DMSO control level | GFP response vs DMSO, % at 10 µM | 330,000 tested, 0.51% active | AID 2016;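 active means GFP response versus DMSO above a set limit, roughly screen mean plus 3 SD, cut at about 180% in these data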;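 further: median GFP fluorescence of the barcode-gated MEP2-GFP cells per well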
AGP1-GFP MLPCN – alters AGP1-GFP fluorescence in TOR pathway yeast screen; S. cerevisiae AGP1-GFP multiplex flow cytometry, 3 h; GFP as percent of DMSO wells; GFP response vs DMSO, % at 10 µM; 320,000 tested, 0.02% active;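 active means GFP response relative to DMSO above a set limit, near screen average plus 3 SD, cut at about 150% in these data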;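 further: median GFP channel fluorescence of the gated AGP1 strain per well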
RPL19A TOR yeast – modulators of TOR pathway RPL19A-GFP in S. cerevisiae; 330,000 tested, 0.3% active; percent response vs DMSO, % at 10 µM; S. cerevisiae RPL19A-GFP strain, flow cytometry, 3 h; stronger effect = lower value;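 active means percent response vs DMSO below 50%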;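 further: median channel GFP fluorescence of the barcoded RPL19A-GFP strain; ratio of sample median GFP to plate DMSO average so 100% = DMSO; lower means less RPL19A-GFP as with rapamycin TOR inhibition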
CIT2-GFP yeast – alters CIT2-GFP fluorescence in TOR pathway yeast screen; S. cerevisiae CIT2-GFP strain, flow cytometry, 3 h; 100 means same as DMSO wells; GFP response vs DMSO, % at 10 µM; 320,000 tested, 0.065% active; AID 2029;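 active means GFP response relative to DMSO above a set limit, near the screen mean plus 3 SD, cut at about 150% in these data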;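 further: ratio of well median GFP fluorescence to mean of DMSO wells on the plate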
LAP4 TOR yeast – alters LAP4-GFP fluorescence in TOR pathway yeast screen | S. cerevisiae LAP4-GFP multiplex, flow cytometry GFP, 3 h; median GFP as percent of DMSO wells | GFP response vs DMSO, % at 10 µM | 320,000 tested, 0.34% active | AID 2023;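 active means GFP response vs DMSO above a set limit, about the screen mean plus 3 SD, cut at about 150% in these data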
LAP4-GFP pick2 – second confirmation of modulators of TOR reporter LAP4-GFP in yeast | GFP response vs DMSO, % at 10 µM | 590 tested, 20% active | S. cerevisiae LAP4-GFP strain, flow cytometry GFP, 3 h | shares compounds with LAP4 TOR yeast;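 active means GFP signal as percent of the solvent control above about 150%, meaning raised reporter expression, limit read from the data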;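 further: ratio of well median GFP fluorescence to plate DMSO mean so 100% = DMSO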
MEP2-GFP pick2 – second confirmation of modulators of TOR reporter MEP2-GFP in yeast; S. cerevisiae MEP2-GFP strain, flow cytometry GFP, 3 h; AID 2622; shares compounds with LAP4 TOR yeast; 590 tested, 10% active; GFP response vs DMSO, % at 10 µM;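 active means GFP signal above 150% of the solvent control wells, that is a rise of more than half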;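 further: median channel GFP fluorescence of all gated yeast cells per well; ratio of median GFP to plate DMSO average so 100% = DMSO level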
RPL19A GFP CP2 – yeast RPL19A-GFP TOR reporter modulation, second cherry pick; GFP response vs DMSO, % at 10 µM; 590 tested, 3% active; shares compounds with LAP4 TOR yeast; S. cerevisiae RPL19A-GFP strain, flow cytometry GFP, 3 h; stronger effect = lower value; 100% means same as DMSO wells; AID 2623;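 active means under 65% GFP response relative to DMSO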;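 further: median GFP channel fluorescence per well over the all cells gate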
CIT2-GFP pick2 – yeast CIT2-GFP TOR reporter modulation, second cherry pick. AID 2624. GFP response vs DMSO, % at 10 µM. 590 tested, 8% active. S. cerevisiae CIT2-GFP strain, flow cytometry GFP, 3 h; DMSO control wells read 100%. shares compounds with LAP4 TOR yeast;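 active means GFP response vs DMSO above about 150%, limit read from the data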;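 further: median green fluorescence per well over all gated yeast cells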
AGP1-GFP pick2 – reconfirmed modulator of AGP1-GFP TOR reporter in yeast; AID 2643; percent response vs DMSO, % at 10 µM; shares compounds with LAP4 TOR yeast; S. cerevisiae AGP1-GFP strain, flow cytometry GFP, 3 h; 590 tested, under 10 active;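 active means over 150 percent of DMSO response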;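 further: median GFP channel fluorescence over all cells without mother daughter split; sample median GFP divided by mean DMSO control so 100% equals DMSO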
s288c autofluor – counter-screen for compound autofluorescence in yeast s288c cells; fluorescence change (kMESF span) at 33 µM; S. cerevisiae s288c, 520 nm autofluorescence, flow cytometry, 3 h; stronger effect = higher value; zero means same as solvent-only cells; 610 tested, under 10 active; shares compounds with LAP4 TOR yeast;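 active means fluorescence span over the dose series, or activity score, above about 33, limit read from the data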
* = called active by the depositor; [ ] = remark or other dose.

How did Cc1ccnc2c1ccc1c(C)ccnc12 do in these assays?
MEP2-GFP yeast: 101; AGP1-GFP MLPCN: 90; RPL19A TOR yeast: 94; CIT2-GFP yeast: 85; LAP4 TOR yeast: 166*; LAP4-GFP pick2: 99; MEP2-GFP pick2: 110; RPL19A GFP CP2: 97; CIT2-GFP pick2: 96; AGP1-GFP pick2: 97

What do the screens show for `CCOc1ccccc1N(CC(=O)Nc1cccnc1)S(=O)(=O)c1ccc(C)cc1`?
MEP2-GFP yeast: 101; AGP1-GFP MLPCN: 110; RPL19A TOR yeast: 105; CIT2-GFP yeast: 107; LAP4 TOR yeast: 111

How did Cc1ccc(N=C2NC(=O)/C(=C/C=C/c3ccco3)S2)cc1 do in these assays?
MEP2-GFP yeast: 97; AGP1-GFP MLPCN: 98; RPL19A TOR yeast: 98; CIT2-GFP yeast: 97; LAP4 TOR yeast: 103

How did O=C(CSc1nc2[nH]ncc2c(=O)[nH]1)Nc1ccccc1F do in these assays?
MEP2-GFP yeast: 96; AGP1-GFP MLPCN: 112; RPL19A TOR yeast: 95; CIT2-GFP yeast: 105; LAP4 TOR yeast: 108

Results for CCC(C)NC(=O)CS(=O)Cc1nc(-c2cccc(C)c2)oc1C (stereo unspecified) ?
MEP2-GFP yeast: 128; AGP1-GFP MLPCN: 118; RPL19A TOR yeast: 86; CIT2-GFP yeast: 123; LAP4 TOR yeast: 156*; LAP4-GFP pick2: 104; MEP2-GFP pick2: 103; RPL19A GFP CP2: 99; CIT2-GFP pick2: 100; AGP1-GFP pick2: 98

How did CCCCNC(=O)c1cc2c(-c3ccc(Cl)cc3)nn(C)c2s1 do in these assays?
MEP2-GFP yeast: 216*; AGP1-GFP MLPCN: 104; RPL19A TOR yeast: 105; CIT2-GFP yeast: 151*; LAP4 TOR yeast: 157*; LAP4-GFP pick2: 103; MEP2-GFP pick2: 105; RPL19A GFP CP2: 100; CIT2-GFP pick2: 99; AGP1-GFP pick2: 98

What do the screens show for `COc1ccc(C2=CC3=C(Br)C(=O)C(C)(O)C(=O)C3=CO2)cc1` (stereo unspecified)?
MEP2-GFP yeast: 117; AGP1-GFP MLPCN: 14; RPL19A TOR yeast: 42*; CIT2-GFP yeast: 57; LAP4 TOR yeast: 98; LAP4-GFP pick2: 125; MEP2-GFP pick2: 150*; RPL19A GFP CP2: 34*; CIT2-GFP pick2: 160*; AGP1-GFP pick2: 24; s288c autofluor: 3.2

What do the screens show for `O=C(CCS(=O)(=O)c1ccc2c(c1)NC(=O)CS2)NCCc1ccc(Cl)cc1`?
MEP2-GFP yeast: 98; AGP1-GFP MLPCN: 105; RPL19A TOR yeast: 99; CIT2-GFP yeast: 101; LAP4 TOR yeast: 103

What do the screens show for `C/C(=N\NC(=O)c1cc(Br)ccc1O)c1ccccn1`?
MEP2-GFP yeast: 118; AGP1-GFP MLPCN: 96; RPL19A TOR yeast: 108; CIT2-GFP yeast: 89; LAP4 TOR yeast: 120

Results for CCOc1cc(N2CCOCC2)c(OCC)cc1NC(=O)c1ccc(OC)c(S(=O)(=O)N2CCOCC2)c1 ?
MEP2-GFP yeast: 100; AGP1-GFP MLPCN: 101; RPL19A TOR yeast: 95; CIT2-GFP yeast: 90; LAP4 TOR yeast: 111

How did CCN(CC)c1ccc(C(NC(C)=O)NC(C)=O)cc1 do in these assays?
MEP2-GFP yeast: 96; AGP1-GFP MLPCN: 96; CIT2-GFP yeast: 93; LAP4 TOR yeast: 91

Results for CC1CCC(C(C)C)C(OP(=O)(c2ccc(N(C)C)cc2)C(O)c2cccnc2)C1 (stereo unspecified) ?
MEP2-GFP yeast: 232*[may fluoresce green]; AGP1-GFP MLPCN: 113; RPL19A TOR yeast: 119; CIT2-GFP yeast: 234*[may fluoresce green]; LAP4 TOR yeast: 150; LAP4-GFP pick2: 95; MEP2-GFP pick2: 108; RPL19A GFP CP2: 102; CIT2-GFP pick2: 106; AGP1-GFP pick2: 103

Results for Cc1ccc(-c2nc(C)sc2CC(=O)Nc2nnc(C)s2)cc1 ?
MEP2-GFP yeast: 155; AGP1-GFP MLPCN: 41; RPL19A TOR yeast: 53; CIT2-GFP yeast: 94; LAP4 TOR yeast: 97; LAP4-GFP pick2: 113; MEP2-GFP pick2: 122; RPL19A GFP CP2: 100; CIT2-GFP pick2: 118; AGP1-GFP pick2: 104; s288c autofluor: 0

What do the screens show for `O=C(COC(=O)c1ccc(F)c(S(=O)(=O)N2CCOCC2)c1)NCc1ccccc1`?
MEP2-GFP yeast: 105; AGP1-GFP MLPCN: 101; RPL19A TOR yeast: 100; CIT2-GFP yeast: 112; LAP4 TOR yeast: 99

Results for COc1ccccc1CNC(=O)CN1C(=O)NC(c2ccccc2)(c2ccccc2)C1=O ?
MEP2-GFP yeast: 93; AGP1-GFP MLPCN: 101; RPL19A TOR yeast: 100; CIT2-GFP yeast: 105; LAP4 TOR yeast: 89

How did O=C(O)c1ccc(Oc2c(C(F)(F)F)oc3cc(O)ccc3c2=O)cc1 do in these assays?
MEP2-GFP yeast: 164; AGP1-GFP MLPCN: 57; RPL19A TOR yeast: 56; CIT2-GFP yeast: 90; LAP4 TOR yeast: 92; LAP4-GFP pick2: 104; MEP2-GFP pick2: 103; RPL19A GFP CP2: 97; CIT2-GFP pick2: 99; AGP1-GFP pick2: 98

What do the screens show for `CCc1ccc(C2=NN(S(C)(=O)=O)C(c3cccs3)C2)cc1` (stereo unspecified)?
MEP2-GFP yeast: 378*; AGP1-GFP MLPCN: 128; RPL19A TOR yeast: 131; CIT2-GFP yeast: 230*; LAP4 TOR yeast: 258*; LAP4-GFP pick2: 253*; MEP2-GFP pick2: 484*; RPL19A GFP CP2: 132; CIT2-GFP pick2: 384*; AGP1-GFP pick2: 132

Results for COc1cc(NC(=O)c2ccc(C)cc2)ccc1NC(=O)c1cc2ccccc2o1 ?
MEP2-GFP yeast: 168; AGP1-GFP MLPCN: 34; RPL19A TOR yeast: 92; CIT2-GFP yeast: 76; LAP4 TOR yeast: 84; s288c autofluor: 0.1

Results for CCN(CC(=O)Nc1cc(S(=O)(=O)N2CCOCC2)ccc1Cl)Cc1ccccc1 ?
MEP2-GFP yeast: 790*; AGP1-GFP MLPCN: 229*; RPL19A TOR yeast: 215; CIT2-GFP yeast: 754*; LAP4 TOR yeast: 670*; LAP4-GFP pick2: 96; MEP2-GFP pick2: 93; RPL19A GFP CP2: 99; CIT2-GFP pick2: 103; AGP1-GFP pick2: 97; s288c autofluor: -0.1

What do the screens show for `Cc1ccc(-c2c(CC(=O)O)c(C)nc3sc4c(c23)CCCC4)cc1`?
MEP2-GFP yeast: 100; AGP1-GFP MLPCN: 95; RPL19A TOR yeast: 104; CIT2-GFP yeast: 83; LAP4 TOR yeast: 102
